Compound activity as filed in PubChem BioAssay.
Only some compounds are listed: those with a hit (about 0.87% of all), similar ones and a draw of the others.
BLM inh-1 – blocks DNA unwinding by human BLM helicase. recombinant BLM DNA unwinding, fluorescence dequenching. Potency, µM (series often up to 56.1 µM), for inactives: top-dose activity change, negative = inhibition, most hits filed as inhibitors. hit rate 0.2% among 350,000;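 note: plate controls were vehicle for no effect and no enzyme for full effect; nearly all actives have a fitted effect of over 35% in size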
APE1 inh – inhibitors of human APE1 endonuclease; P27695; recombinant APE1, TAMRA/BHQ-2 abasic DNA cleavage fluorescence; Potency, µM (series often up to 65.8 µM), without a hit: top-dose activity change, negative = inhibition, most hits filed as inhibitors; hit rate 0.35% among 350,000;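 note: plate controls were vehicle for no effect and reference inhibitor for full effect; nearly all actives have a fitted effect of over 55% in size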
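Readout is kinetic fluorescence (ex 525, em 598 nm) from cleavage of 50 nM TAMRA/BHQ-2 THF abasic duplex by 0.75 nM APE1, compound added 15 min beforehand at RT.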
WRN inhibitor – WRN helicase (human) inhibition; Q14191; WRN helicase unwinding, fluorescent forked duplex, kinetic; Potency, µM (titrated, usually from 114 µM), for inactives: at the highest dose activity change, negative = inhibition, usual class: inhibitors; hit rate 0.46% among 360,000; AID 651768; note: nearly all actives have a fitted effect of over 55% in size
Target sequence (Q14191 whole entry, looked up): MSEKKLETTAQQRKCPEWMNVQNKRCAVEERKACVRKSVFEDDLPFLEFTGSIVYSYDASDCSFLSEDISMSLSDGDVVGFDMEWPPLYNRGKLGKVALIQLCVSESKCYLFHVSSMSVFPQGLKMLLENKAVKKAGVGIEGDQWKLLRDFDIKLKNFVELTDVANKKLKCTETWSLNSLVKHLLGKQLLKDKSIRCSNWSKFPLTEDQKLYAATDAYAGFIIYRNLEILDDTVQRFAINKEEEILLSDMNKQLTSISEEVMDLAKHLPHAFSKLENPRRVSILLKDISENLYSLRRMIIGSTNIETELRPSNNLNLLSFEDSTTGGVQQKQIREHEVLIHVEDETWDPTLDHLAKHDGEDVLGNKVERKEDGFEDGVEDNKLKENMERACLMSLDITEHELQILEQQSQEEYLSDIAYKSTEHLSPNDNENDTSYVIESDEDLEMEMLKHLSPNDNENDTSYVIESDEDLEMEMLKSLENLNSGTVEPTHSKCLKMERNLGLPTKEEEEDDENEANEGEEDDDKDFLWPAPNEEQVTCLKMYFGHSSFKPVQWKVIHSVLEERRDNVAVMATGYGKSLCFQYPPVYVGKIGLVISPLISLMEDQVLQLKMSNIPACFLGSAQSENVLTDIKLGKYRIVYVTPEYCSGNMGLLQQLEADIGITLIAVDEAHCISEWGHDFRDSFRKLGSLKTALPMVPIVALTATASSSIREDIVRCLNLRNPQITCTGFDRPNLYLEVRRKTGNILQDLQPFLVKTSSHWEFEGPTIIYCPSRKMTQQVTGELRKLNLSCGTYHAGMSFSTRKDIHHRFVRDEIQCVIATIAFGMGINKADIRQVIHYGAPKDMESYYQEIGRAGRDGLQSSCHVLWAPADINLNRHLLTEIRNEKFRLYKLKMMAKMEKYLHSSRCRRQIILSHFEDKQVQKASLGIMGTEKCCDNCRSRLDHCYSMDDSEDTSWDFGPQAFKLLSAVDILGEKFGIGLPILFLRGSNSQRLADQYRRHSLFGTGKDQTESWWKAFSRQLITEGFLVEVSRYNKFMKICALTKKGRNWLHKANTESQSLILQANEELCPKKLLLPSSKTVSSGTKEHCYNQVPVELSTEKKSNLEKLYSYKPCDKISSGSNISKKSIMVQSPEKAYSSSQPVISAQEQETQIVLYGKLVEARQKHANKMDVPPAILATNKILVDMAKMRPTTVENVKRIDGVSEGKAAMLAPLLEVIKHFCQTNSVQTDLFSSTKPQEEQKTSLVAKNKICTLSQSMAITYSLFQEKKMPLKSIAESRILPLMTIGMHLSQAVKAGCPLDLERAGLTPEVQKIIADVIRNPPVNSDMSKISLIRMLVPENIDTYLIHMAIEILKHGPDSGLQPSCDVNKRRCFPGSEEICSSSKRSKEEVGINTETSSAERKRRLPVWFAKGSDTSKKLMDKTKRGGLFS
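Fluorescence dequenching readout, ex 525 nm/em 598 nm, kinetic mode: forked duplex DNA (100 nM final) with adjacent fluorophore and quencher unwound by WRN (20 nM final) with 2 mM ATP. Compound preincubation 15 min, room temperature.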
RECQ1 inh-1 – blocks DNA unwinding by human RECQ1 | P46063 | RECQ1 DNA unwinding, red fluorescence kinetic read | Potency, µM (doses to about 57.3 µM), inactives show top-dose activity, negative = inhibition, hits mostly inhibitors | hit rate 0.54% among 240,000 | AID 2549;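 note: plate controls were vehicle for no effect and no enzyme for full effect; nearly all actives have a fitted effect of over 30% in size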
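RECQ1T1 50 nM; forked duplex (20 bp + 30-nt ss tails) 200 nM, ATP 2 mM final; pH 8.0, 2 mM MgCl2, 2.5 ug/ml poly(dI-dC); 15 min compound preincubation; discontinuous kinetic read over 2 h at RT.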
FEN1 inhibitor – inhibitors of human flap endonuclease 1 | AID 588795 | Recombinant FEN1 flap cleavage, fluorescence, 15 min | hit rate 0.35% among 390,000 | Potency, µM (titrated, usually from 114 µM), inactives show at the highest dose activity change, negative = inhibition, actives largely listed as inhibitors; note: nearly all actives have a fitted effect of over 65% in size
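Read-out was taken twice, immediately and after 15 min, following addition of 50 nM substrate to 10 nM FEN1 that had sat with test compound for 15 min at room temperature. Curves came from a four-parameter Hill model.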
BLM inh-2 – confirmation of inhibitors of human Bloom syndrome helicase BLM. shares compounds with BLM inh-1. BLM DNA unwinding, fluorescence quenching, biochemical. Potency, µM, for the others: max response, negative = inhibition, hits mostly inhibitors. hit rate 40% among 220. AID 2585;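 note: strand separation dequenches TAMRA so unwinding raises red fluorescence; series mostly up to about 69 µM; nearly all actives have a fitted effect of over 45% in size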
RECQ1 conf – confirmation of human RECQ1 helicase inhibitors | RECQ1 helicase DNA unwinding, fluorescence | hit rate 28% among 610 | Potency, µM (doses to about 229 µM), without a hit: at the highest dose activity change, negative = inhibition, most hits filed as inhibitors | shares compounds with RECQ1 inh-1; note: nearly all actives have a fitted effect of over 45% in size
ADP FP counter – ADP displacement flagged in RECQ1 inhibitor counter-screen. hit rate 27% among 530. shares compounds with RECQ1 inh-1. Potency, µM (highest dose often 228 µM), for the others: at the top dose activity change, negative = inhibition, usual class: inhibitors. ADP fluorescence polarization displacement counterscreen; note: nearly all actives have a fitted effect of over 45% in size
RECQ1 inh-2 – RECQ1 helicase inhibition confirmed, round 2; shares compounds with RECQ1 inh-1; recombinant RECQ1 DNA unwinding, red fluorescence; Potency, µM (titrated, usually from 119 µM), for inactives: at the top dose activity, negative = inhibition, most hits filed as inhibitors; hit rate 15% among 1,100; note: nearly all actives have a fitted effect of over 50% in size
Starred values were filed as active, the others as inactive; i = inactive; ? = inconclusive; . = no result shown; ! = a repeat was not active; [ ] = another dose, or the depositor's remark. Calls come from the whole dose curve; as a rule, active = well fitted curve in the direction sought with a large enough effect; inconclusive = small, poorly fitted or top-dose-only effect, or another doubt; inactive = no such curve, though single readings can be large; an effect the other way counts as inactive or inconclusive. Unless noted, % is set by controls: 0 for no effect and ±100 for the full control effect; potency is the fitted concentration of half-maximal effect.

SMILES	BLM inh-1	APE1 inh	WRN inhibitor	RECQ1 inh-1	FEN1 inhibitor	RECQ1 conf	RECQ1 inh-2	others
N#CC(C#N)=Cc1ccc([N+](=O)[O-])c(O)c1	-7%	-3%	.	?	.	.	.
CCC(C=C[C@@H]1OC(=O)C=C[C@H]1C)=C[C@H](C)CC=CC(C)=C[C@@H](C)C(=O)[C@@H](C)[C@H](O)[C@@H](C)CC(C)=CC(=O)O	?	?	.	?	.	.	1.3µM*
Cn1ccnc1	.	?	.	i	?	.	.
O=C1C=CC(=O)C(Cl)=C1	-16%	28µM*	.	20µM*	.	?	.	ADP FP counter=16µM*
C[C@]12CC[C@@H]3c4ccc(OC(=O)N(CCCl)CCCl)cc4CC[C@H]3[C@@H]1CC[C@@H]2O	14µM*	.	.	.	.	?	.	BLM inh-2=30µM*
CCC#N	.	1%	.	-6%	.	.	.
CCOC(=O)c1ccc(N=Cc2c(O)n(-c3ccccc3F)c(=S)[nH]c2=O)cc1	0%	10%	79µM*	32µM*	?	.	-13%
CC(C)Br	.	4%	.	-13%	.	.	.
[Cl-].[Cl-].[Hg+2]	-7%	.	.	-9%	.	.	.
CN1C[C@H](C(=O)N[C@]2(C)O[C@@]3(O)[C@@H]4CCCN4C(=O)[C@H](Cc4ccccc4)N3C2=O)C=C2c3cccc4[nH]cc(c34)C[C@H]21	-12%	?	.	?	.	?	.	ADP FP counter=7.1µM*
O=C(O)c1ccccc1-c1nc2ccccc2n1-c1ccccc1	0%	3%	-26%[57.1 µM]	11µM*	-2%	40µM*	1.8µM*
ClC(Cl)Br	.	3%	.	-1%	.	.	.
CNc1ccc2oc(C[C@H]3O[C@@]4(CC[C@H]3C)O[C@H]([C@H](C)C(=O)c3ccc[nH]3)[C@H](C)C[C@H]4C)nc2c1C(=O)O	-27%	-6%	-12%[11.6 µM]	?	?	.	-11%
CC1OC(O[C@H]2C[C@@H](O)[C@]3(CO)[C@H]4[C@H](O)C[C@]5(C)[C@@H](C6=CC(=O)OC6)CC[C@]5(O)[C@@H]4CC[C@]3(O)C2)C(O)C(O)C1O (stereo partly specified)	.	.	.	.	6%	.	.
CNc1ccc2oc(C[C@@H]3OC4(CC[C@@H]3C)O[C@H]([C@@H](C)C(=O)c3ccc[nH]3)[C@H](C)C[C@H]4C)nc2c1C(=O)O (stereo partly specified)	.	?	.	?	.	.	9%
O=c1[nH]c(=S)n(CCC2=CCCCC2)c(O)c1C=NCCCn1ccnc1	-8%	16%	-10%	?	-7%	.	-19%
ClCCN(CCCl)/C(=C\c1ccccc1)c1ccnc2ccccc12	.	.	.	.	-24%	.	.
O=NN(CCO)CCO	.	13%	.	-15%	.	.	.
COc1cc2c(cc1OC)C(c1c(O)n(CCc3ccccc3)c(=S)[nH]c1=O)NCC2 (stereo unspecified)	-6%	0%	?	?	-14%	.	?
CC(=O)O[C@H]1C[C@@H]2CCC3C(CC[C@@]4(C)[C@H]3C[C@H]([N+]3(C)CCCCC3)[C@@H]4OC(C)=O)[C@@]2(C)C[C@@H]1[N+]1(C)CCCCC1 (stereo partly specified)	.	17%	.	69%	.	.	.
CC(C)CNC(=O)c1c(N)n(Cc2ccc3c(c2)OCO3)c2nc3ccccc3nc12	10µM*	-2%	-11%	i	-19%	.	.	BLM inh-2=-8%
COC(=O)/C(C)=C\CC12OC(C)(C)C3CC(C=C4C(=O)c5c(OC)c6c(c(CC=C(C)C)c5OC431)OC(C)(CCC=C(C)C)C=C6)C2=O (stereo unspecified)	-10%	-1%	.	-1%	.	.	.
CC1COC2=C1C(=O)C(=O)c1c2ccc2c1CCCC2(C)C (stereo unspecified)	?	?	.	13µM*!	.	100µM*	.	ADP FP counter=28µM*
CCN(CC)C(=O)N[C@@H]1C=C2c3cccc4[nH]cc(c34)C[C@H]2N(C)C1	-8%	.	.	?	.	-6%	.	ADP FP counter=22µM*
COCCCn1c(N)c(C(=O)OCCOC)c2nc3ccccc3nc21	-1%	-6%	-7%	8%	-1%	.	.
SMILES	BLM inh-1	APE1 inh	WRN inhibitor	RECQ1 inh-1	FEN1 inhibitor	RECQ1 conf	RECQ1 inh-2	others
Cn1nc(-c2ccccc2)nc2c(=O)n(C)c(=O)nc1-2	.	.	.	.	-20%	.	.
COc1ccc(OC)c([C@@H](O)[C@H](C)N)c1	.	1%	.	.	.	.	.
O=C1C(=O)c2ccccc2-c2ccccc21	20µM*	?	-30%	?	-17%	.	10µM*
C=C1C(=O)O[C@@H]2C[C@@H](C)[C@@H]3C=CC(=O)[C@@]3(C)[C@@H](OC(=O)CC(=O)O[C@H]3[C@@H]4C(=C)C(=O)O[C@@H]4C[C@@H](C)[C@@H]4C=CC(=O)[C@]43C)[C@H]12	22µM*	-11%	45µM*	25µM*	?	14µM*	.	ADP FP counter=-4%[91.9 µM]
CCCCC/C=C\C/C=C\C/C=C\C/C=C\CCCC(=O)NCc1ccoc1	?	?	.	11µM*	.	.	?
C=C1C(=O)O[C@H]2C[C@@H](C)[C@@H]3C=CC(=O)[C@@]3(C)C[C@H]12	-1%	1%	9%	-7%	1%	.	.
N#C/C(=C\c1ccc(O)c(O)c1)C(=O)NCCCNC(=O)/C(C#N)=C/c1ccc(O)c(O)c1	.	0.63µM*	.	0.45µM*	.	0.51µM*	.	BLM inh-2=27µM*
CC(C)(Cl)Cl	.	1%	.	-7%	.	.	.
CC[C@@H](CO)NC(=O)[C@@H]1C=C2c3cccc4[nH]cc(c34)C[C@H]2N(C)C1	-17%	?	-9%	35µM*	-19%	3%	.	ADP FP counter=112µM*
